Drawing on PubChem BioAssay (NCI), this text covers growth for eight compounds.

What all share (test): NCI-60 one-dose screen, 48 h (100 = growth as untreated, 0 = no growth, -100 = all killed)
What all share (conditions): 10 µM unless noted

Assay [1] deals with NCI-H23 lung.
Assay [2] has as its system NCI-H226 lung.
The subject of assay [3] is NCI-H322M lung.
For assay [4], the system named is HOP-62 NSCLC.
Assay [5] deals with NCI-H460 lung.
The subject of assay [6] is HOP-92 NSCLC.
For assay [7], the system named is NCI-H522 lung.
Assay [8] concerns A549/ATCC NSCLC.
Assay [9] deals with 786-0 renal.
In assay [10] the test system is COLO 205 colon.
The test system of assay [11] is DU-145 prostate.
For assay [12], the system named is K-562 leukemia.
For assay [13], the system named is MALME-3M melanoma.
For assay [14], the system named is MDA-MB-231 breast.
For assay [15], the system named is RXF 393 renal.
Assay [16] has as its system SF-268 CNS.
Assay [17] relates to SF-295 CNS.
Assay [18] has as its system SF-539 CNS.
In assay [19] the test system is UACC-257 melanoma.
Assay [20] relates to M14 melanoma.

Compounds without any hit were thinned out: in the full panel of roughly 83,000, 20% have a hit.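 Single-concentration screen, 48 h exposure, 96-well plates. Endpoint: percent growth. Below 10 = active.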 Values without a mark were called inactive. The source made the active and inactive calls.

In the case of `CC(C)(C)c1nn(-c2ccccc2)c2c1COCN2Cc1ccc(Cl)cc1`, the growth was 84.7% in assay [1]; 87.5% in assay [2]; 101% in [3]; 93% in assay [4]; 81.1% in assay [5]; 83.1% in [6]. Moreover, the growth in assay [7] is 4.77% (active); in assay [8] it was 115%; in assay [9], 90%; in [10], 101%; in assay [11] it was 103%; in assay [12], 47.5%. The growth is 90.2% in assay [13]; 95.1% in [14]; 100% in [15]; 103% in assay [16]; 95.9% in assay [17]; 83.6% in assay [18]. The growth was 114% in assay [19] and 91.8% in [20].
For `CN(C)C(CNc1oc(-c2cccc3ccccc23)nc1C#N)c1ccco1` (stereo not given), the growth in assay [1] is 97.1%; in assay [2], 101%; in assay [3], 99.9%; in assay [4], 94.9%; in [5] it was 101%; in [6], 94%. Besides, the growth is 86.9% in assay [7]; 91.6% in assay [8]; 90.1% in assay [9]; 93.1% in [10]; 98.7% in [11]; 74.5% in assay [12]. The growth in assay [13] was 98%; in assay [14], 107%; in [15], 99.3%; in assay [16] it was 91.4%; in [17], 90.1%; in assay [18] it was 102%. The figures for the growth in assay [19] and in [20] were 98.5% and 91.9%, respectively.
In the case of `CN1CCN(/C=C2\CC(C(=O)NCc3ccc(Cl)cc3Cl)NC2=O)CC1` (stereo not given), the growth in assay [1] was 99.5%; in assay [2], 85.7%; in assay [3], 104%; in assay [4], 108%; in assay [5], 104%; in assay [6] it was 98.8%. Moreover, the growth in [7] was 98.3%; in assay [8], 94.2%; in [9], 116%; in assay [10] it was 116%; in assay [11] it was 108%; in [12] it was 95.7%. For the same compound, the growth in [13] is 98.6%; in assay [14] it was 104%; in assay [15], 103%; in assay [16], 97.9%; in assay [17], 110%; in assay [18], 102%. Besides, the figures for the growth in assay [19] and in assay [20] were 93.2% and 110%, respectively.
In the case of `Cc1nc2sc(C(=O)Nc3cccc(Cl)c3C)c(N)c2cc1C(C)O` (stereo not given), the growth in assay [1] is 32.6%; in [2] it was 95.8%; in [3] it was 55.6%; in assay [4] it was 25.5%; in assay [5], 11.1%; in assay [6], 43.2%. Besides, the growth in [7] was -24.9% (active); in assay [8], 24.7%; in assay [9], 35.6%; in [10], -4.18% (active); in assay [11], 20%; in assay [12], 7.36% (active). Moreover, the growth in assay [13] was 71%; in assay [14], 47.5%; in [15] it was 3.16% (active); in assay [16], 47.9%; in [17], 15%; in [18] it was -12.5% (active). Further, the growth is 46.9% in assay [19] and 23.4% in assay [20].
For `C=C(C)[C@@H]1CC[C@]2(C(=O)NCCCO)CC[C@]3(C)[C@H](CC[C@@H]4[C@@]5(C)CCCNC(C)(C)[C@@H]5CC[C@]43C)[C@@H]12`, the growth in assay [1] was 77.3%; in [2], 79.8%; in assay [3], 78.6%; in assay [4], 89.9%; in assay [5], 68.9%; in [6], 58.1%. Besides, the growth in assay [7] was 88%; in [8], 73.1%; in assay [9], 85.6%; in assay [10], -62.6% (active); in [11] it was 89.1%; in [12] it was 3.26% (active). In addition, the growth was -74.4% (active) in assay [13]; 49% in [14]; 58.2% in assay [15]; 77.9% in [16]; 89.3% in assay [17]; 70.4% in [18]. Besides, the growth in assay [19] was -44.2% (active); in [20], 33.7%.
`COc1ccc2[nH]c(-c3ccccc3)c(C=C(C#N)C#N)c2c1`: the growth in assay [1] was 23.4%; in assay [2], 55.1%; in [3], 59.1%; in [4], 37.4%; in [5] it was 15.3%; in assay [6], -7.8% (active). Also, the growth in assay [7] is -18.4% (active); in assay [8], 37%; in assay [9] it was 33.9%; in [10] it was 38.2%; in [11], 35.2%; in assay [12] it was -11.9% (active). Moreover, the growth was 55.1% in [13]; 57.9% in assay [14]; 22.4% in assay [15]; 49.1% in assay [16]; -35.2% (active) in assay [17]; 14% in [18]. Moreover, the growth in assay [19] was 69.8%; in assay [20], 5.54% (active).
In the case of `OCCNc1nc(NCCO)nc(Nc2ccc(C3=NN(c4cc(Cl)cc(Cl)c4)C(c4ccccc4)C3)cc2)n1` (stereo not given), the growth in assay [1] was 50.1%; in [2] it was 96.2%; in [3] it was 57.6%; in [4], 29.1%; in assay [5] it was 23.7%; in assay [6] it was 72.1%. Besides, the growth in [7] is 48.1%; in assay [8] it was 35.9%; in assay [9], 40.3%; in assay [10] it was 34.4%; in assay [11], 45.8%; in [12], 18.4%. In addition, the growth was 59.2% in assay [13]; 42.1% in [14]; 11% in assay [15]; 50.8% in assay [16]; 10% in assay [17]; 38% in [18]. For the same compound, the growth in assay [19] is 91.2%; in [20], 46.2%.
With `Cc1[nH]c(N=Nc2ccccc2)nc1N=Nc1ccccc1`, the growth is 36.3% in assay [1]; 12.7% in [2]; 39% in assay [3]; 36.5% in [4]; 16.2% in assay [5]; 40.3% in [6]. Besides, the growth was -17.5% (active) in assay [7]; 27% in [8]; 6.21% (active) in [9]; 17.2% in [10]; 33.6% in assay [11]; 23.6% in assay [12]. The growth was 30.2% in assay [13]; 38.1% in assay [14]; -31.9% (active) in assay [15]; 19.2% in assay [16]; 17.4% in assay [17]; 6.93% (active) in [18]. The growth in assay [19] was -42.4% (active); in [20] it was 3.54% (active).
